Outcome and AC50 data for five compounds are collected here from PubChem BioAssay (EPA / NIEHS).

Activity calls are given as the source filed them. How the source made its calls: active means hit-call score of the fitted dose curve at least 0.9, where 1 is the maximum; inactive means score below 0.9.

What all share (conditions): mRNA level, 48 h; actives raise or lower the signal
Read-out in test [1]: growth arrest and DNA damage 45 (GADD45B), GADD45B (gene 4616)
Description: LTEA_HepaRG_GADD45B: Life Technologies and Expression Analysis (LTEA) Assay for growth arrest and DNA damage 45 (GADD45B) using HepaRG (AID 2283461). The method in brief:
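Differentiated HepaRG cells, plated 48 h then switched to serum-free induction medium, were exposed 48 h in duplicate to eight half-log concentrations from 100 uM in 0.5% DMSO; mRNA quantified by qRT-PCR, normalized to ACTB/GAPDH/POLR2A, bidirectional fit versus DMSO.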

Read-out in test [2]: ABC Transporter (ABCC3), ABCC3 (gene 8714)
Description: LTEA_HepaRG_ABCC3: Life Technologies and Expression Analysis (LTEA) Assay for ABC Transporter (ABCC3) using HepaRG (AID 2283462). The method in brief:
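HepaRG cells in serum-free induction medium were exposed for 48 h in duplicate to 8-point half-log concentrations topping at 100 uM in 0.5% DMSO. ABCC3 mRNA was measured by qRT-PCR normalized to ACTB, GAPDH and POLR2A, with bidirectional fitting versus DMSO.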

Read-out in test [3]: ABC Transporter (ABCB11), ABCB11 (gene 8647)
Description: LTEA_HepaRG_ABCB11: Life Technologies and Expression Analysis (LTEA) Assay for ABC Transporter (ABCB11) using HepaRG (AID 2283463). The method in brief: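 ABCB11 transcript levels are read by Fluidigm TaqMan qRT-PCR after 48 h chemical treatment of human HepaRG cells. Concentrations span 100 uM downward in half-log steps with 0.5% DMSO; gain or loss is fitted against DMSO controls.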

Read-out in test [4]: Broad substrate specificity ATP-binding cassette transporter ABCG2 (Homo sapiens) (UniProt Q9UNQ0)
Description: LTEA_HepaRG_ABCG2: Life Technologies and Expression Analysis (LTEA) Assay for ABC Transporter (ABCG2) using HepaRG (AID 2283465). In short, it runs like this:
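Read-out is ABCG2 mRNA induction or loss quantified by qRT-PCR after 48 h chemical treatment of human HepaRG cells, normalized to three housekeeping genes. Concentrations reached 100 uM top in half-log steps; fitting was bidirectional against 0.5% DMSO.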

Read-out in test [5]: ATP-citrate lyase (ACLY), ACLY (gene 47)
Put plainly: LTEA_HepaRG_ACLY: Life Technologies and Expression Analysis (LTEA) Assay for ATP-citrate lyase (ACLY) using HepaRG (AID 2283466). The method in brief: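 HepaRG, 48 h exposure, 8-pt half-log dilutions (top 100 uM), 0.5% DMSO. Readout: ACLY mRNA, TaqMan qRT-PCR, housekeeping-normalized (ACTB/GAPDH/POLR2A). Bidirectional curve fit vs DMSO.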

Read-out in test [6]: Peroxisomal acyl-coenzyme A oxidase 1 (ACOX1) gene, ACOX1 (gene 51)
Description: LTEA_HepaRG_ACOX1: Life Technologies and Expression Analysis (LTEA) Assay for Peroxisomal acyl-coenzyme A oxidase 1 (ACOX1) gene using HepaRG (AID 2283467). In short, it runs like this:
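Measured by qRT-PCR against three housekeeping genes: ACOX1 transcript change in human HepaRG cells after 48 h dosing. Concentrations ran up to 100 uM in half-log steps. Curves were fitted bidirectionally relative to 0.5% DMSO.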

Read-out in test [7]: Alkaline Phosphatase, Placental (ALPP) gene, ALPP (gene 250)
Description: LTEA_HepaRG_ALPP: Life Technologies and Expression Analysis (LTEA) Assay for Alkaline Phosphatase, Placental (ALPP) gene using HepaRG (AID 2283468). In short, it runs like this:
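Differentiated human HepaRG cells were plated and cultured 48 h, then exposed in duplicate for 48 h in serum-free induction medium to eight half-log concentrations from 100 uM in 0.5% DMSO. ALPP mRNA was measured by TaqMan qRT-PCR, normalized to ACTB, GAPDH, POLR2A.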

Read-out in test [8]: Bcl-2 (BAX) gene, BAX (gene 581)
Description: LTEA_HepaRG_BAX: Life Technologies and Expression Analysis (LTEA) Assay for Bcl-2 (BAX) gene using HepaRG (AID 2283470). The method in brief:
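Concentration-response endpoint fitted in both directions relative to 0.5% DMSO vehicle. Human HepaRG cultures receive test chemicals for 48 h at up to 100 uM; BAX mRNA is quantified by qRT-PCR against housekeeping genes.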

Read-out in test [9]: adenosine kinase (ADK) gene, ADK (gene 132)
Put plainly: LTEA_HepaRG_ADK: Life Technologies and Expression Analysis (LTEA) Assay for adenosine kinase (ADK) gene using HepaRG (AID 2283471). In short, it runs like this:
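Read-out is ADK transcript level measured by qRT-PCR and normalised to three housekeeping genes. Cells are human HepaRG, dosed for 48 h at up to 100 uM in 0.5% DMSO. Gain or loss of signal is fitted against DMSO controls.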

Read-out in test [10]: Alpha-fetoprotein (AFP) gene, AFP (gene 174)
Description: LTEA_HepaRG_AFP: Life Technologies and Expression Analysis (LTEA) Assay for Alpha-fetoprotein (AFP) gene using HepaRG (AID 2283472). The method in brief:
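After a 48 h plating period, cells are moved to serum-free induction medium and dosed in duplicate (100 uM maximum, half-log dilutions, 0.5% DMSO) for another 48 h. Total RNA goes to TaqMan qRT-PCR; AFP signal is housekeeping-normalized.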

Read-out in the next test: BCL2L11 (gene 10018)
Put plainly: LTEA_HepaRG_BCL2L11: Life Technologies and Expression Analysis (LTEA) Assay for Bcl-2 (BCL2L11) gene using HepaRG (AID 2283473). In short, it runs like this:
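Differentiated human HepaRG cells in serum-free induction medium were exposed in duplicate for 48 h to eight concentrations (top 100 uM, half-log steps, 0.5% DMSO). BCL2L11 mRNA was quantified by TaqMan qRT-PCR, normalized to ACTB/GAPDH/POLR2A, bidirectional fit versus DMSO.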

Read-out in test [11]: Apoptosis regulator Bcl-2 (Homo sapiens) (UniProt P10415)
Description: LTEA_HepaRG_BCL2: Life Technologies and Expression Analysis (LTEA) Assay for Bcl-2 gene using HepaRG (AID 2283475). In short, it runs like this: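 Expression change of BCL2 mRNA in HepaRG after 48 h dosing, quantified by TaqMan qRT-PCR against three endogenous controls. Concentration-response used eight points up to 100 uM, vehicle 0.5% DMSO.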

Read-out in test [12]: Bcl-2 (BID) gene, BID (gene 637)
Put plainly: LTEA_HepaRG_BID: Life Technologies and Expression Analysis (LTEA) Assay for Bcl-2 (BID) gene using HepaRG (AID 2283476). In short, it runs like this:
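Gain or loss of BID expression is fitted relative to 0.5% DMSO vehicle. Human HepaRG liver cells received a 48 h chemical exposure over an eight-point concentration range.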

Read-out in the next test: Caspase-3 (Homo sapiens) (UniProt P42574)
Put plainly: LTEA_HepaRG_CASP3: Life Technologies and Expression Analysis (LTEA) Assay for cysteine-aspartic acid protease (CASP3) using HepaRG (AID 2283477). The method in brief:
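Differentiated human HepaRG cells in serum-free induction medium were exposed 48 h to 8-point half-log concentrations from 100 uM (0.5% DMSO vehicle). CASP3 mRNA was measured by qRT-PCR, normalised to ACTB, GAPDH and POLR2A, with bidirectional fitting against DMSO.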

Read-out in test [13]: Cytochrome P450 (CYP24A1), CYP24A1 (gene 1591)
Description: LTEA_HepaRG_CYP24A1: Life Technologies and Expression Analysis (LTEA) Assay for Cytochrome P450 (CYP24A1) using HepaRG (AID 2283478). The method in brief: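 Differentiated HepaRG cells, pre-cultured 48 h, were exposed in duplicate for 48 h in serum-free induction medium to 8 half-log concentrations (top 100 uM, 0.5% DMSO). CYP24A1 mRNA was quantified by TaqMan qRT-PCR, normalized to ACTB/GAPDH/POLR2A, fitted bidirectionally versus DMSO.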

Read-out in test [14]: Cytochrome P450 (CYP1A2), CYP1A2 (gene 1544)
Put plainly: LTEA_HepaRG_CYP1A2: Life Technologies and Expression Analysis (LTEA) Assay for Cytochrome P450 (CYP1A2) using HepaRG (AID 2283479). The method in brief:
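Differentiated human HepaRG cells in serum-free induction medium were exposed in duplicate for 48 h to 8-point half-log concentrations up to 100 uM in 0.5% DMSO. CYP1A2 mRNA measured by qRT-PCR, normalized to ACTB, GAPDH, POLR2A; bidirectional fit vs DMSO.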

Read-out in test [15]: cysteine-aspartic acid protease (CASP8), CASP8 (gene 841)
Put plainly: LTEA_HepaRG_CASP8: Life Technologies and Expression Analysis (LTEA) Assay for cysteine-aspartic acid protease (CASP8) using HepaRG (AID 2283480). The method in brief:
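HepaRG, 48 h exposure, duplicate wells; 8 conc, half-log from 100 uM, 0.5% DMSO. Serum-free induction medium. CASP8 mRNA by TaqMan qRT-PCR, norm. ACTB/GAPDH/POLR2A; gain/loss fitted vs DMSO.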

Read-out in test [16]: Apolipoprotein A-V (APOA5) gene, APOA5 (gene 116519)
Put plainly: LTEA_HepaRG_APOA5: Life Technologies and Expression Analysis (LTEA) Assay for Apolipoprotein A-V (APOA5) gene using HepaRG (AID 2283474). In short, it runs like this: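 Differentiated human HepaRG cells were exposed in duplicate for 48 h to eight half-log concentrations from 100 uM in 0.5% DMSO. APOA5 mRNA was quantified by TaqMan qRT-PCR, normalized to ACTB, GAPDH and POLR2A, and fitted bidirectionally against DMSO.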

Read-out in test [17]: Bcl-2 (BAD) gene, BAD (gene 572)
Put plainly: LTEA_HepaRG_BAD: Life Technologies and Expression Analysis (LTEA) Assay for Bcl-2 (BAD) gene using HepaRG (AID 2283469). In short, it runs like this: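 BAD transcript change, measured by qRT-PCR against three housekeeping genes and fitted in both directions relative to 0.5% DMSO, after 48 h chemical treatment of human HepaRG liver cells at concentrations up to 100 uM.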

Read-out in test [18]: ABC Transporter (ABCC2), ABCC2 (gene 1244)
Put plainly: LTEA_HepaRG_ABCC2: Life Technologies and Expression Analysis (LTEA) Assay for ABC Transporter (ABCC2) using HepaRG (AID 2283464). In short, it runs like this: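 HepaRG cells were plated 48 h, switched to serum-free induction medium, then exposed in duplicate for 48 h to 8 concentrations (top 100 uM, half-log steps, 0.5% DMSO). ABCC2 mRNA was measured by qRT-PCR normalized to ACTB/GAPDH/POLR2A; bidirectional fitting versus DMSO.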

Caspase-3 (Homo sapiens), sequence (P42574 whole entry, looked up): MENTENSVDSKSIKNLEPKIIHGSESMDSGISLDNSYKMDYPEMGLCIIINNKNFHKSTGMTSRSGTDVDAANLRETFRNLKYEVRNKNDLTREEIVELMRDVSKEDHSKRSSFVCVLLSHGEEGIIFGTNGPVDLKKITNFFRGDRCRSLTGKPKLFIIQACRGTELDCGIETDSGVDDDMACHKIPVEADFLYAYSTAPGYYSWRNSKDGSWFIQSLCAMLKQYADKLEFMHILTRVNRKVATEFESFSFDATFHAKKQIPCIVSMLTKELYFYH
Apoptosis regulator Bcl-2 (Homo sapiens), sequence (P10415 whole entry, looked up): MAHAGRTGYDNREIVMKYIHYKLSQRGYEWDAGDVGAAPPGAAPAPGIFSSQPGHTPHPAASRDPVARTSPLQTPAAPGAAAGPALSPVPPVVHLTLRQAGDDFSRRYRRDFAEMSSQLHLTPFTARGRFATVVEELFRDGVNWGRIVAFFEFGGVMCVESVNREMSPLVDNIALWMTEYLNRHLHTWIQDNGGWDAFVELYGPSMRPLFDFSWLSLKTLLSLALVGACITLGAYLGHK
Broad substrate specificity ATP-binding cassette transporter ABCG2 (Homo sapiens), sequence (Q9UNQ0 whole entry, looked up): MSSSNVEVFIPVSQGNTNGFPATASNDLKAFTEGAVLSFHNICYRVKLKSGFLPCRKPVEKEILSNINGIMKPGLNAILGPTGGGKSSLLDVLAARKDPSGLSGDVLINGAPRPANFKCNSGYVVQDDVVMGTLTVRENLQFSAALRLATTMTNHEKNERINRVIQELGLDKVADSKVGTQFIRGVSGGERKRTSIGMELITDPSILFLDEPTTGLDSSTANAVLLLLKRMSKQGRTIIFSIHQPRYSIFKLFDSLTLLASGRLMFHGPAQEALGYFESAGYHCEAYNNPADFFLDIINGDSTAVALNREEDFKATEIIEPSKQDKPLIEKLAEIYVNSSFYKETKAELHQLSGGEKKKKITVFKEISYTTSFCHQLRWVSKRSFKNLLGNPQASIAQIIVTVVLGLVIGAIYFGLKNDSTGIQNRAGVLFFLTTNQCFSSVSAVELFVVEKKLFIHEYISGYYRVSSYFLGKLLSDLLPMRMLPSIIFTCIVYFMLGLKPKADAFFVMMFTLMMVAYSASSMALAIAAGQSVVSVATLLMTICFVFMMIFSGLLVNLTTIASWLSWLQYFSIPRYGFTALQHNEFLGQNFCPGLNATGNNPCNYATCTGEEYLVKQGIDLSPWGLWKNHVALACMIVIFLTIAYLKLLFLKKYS

In the case of `CCCCCCCCCC`, the outcome in [1], in test [2], in test [3], in test [4], in [5] and in test [6] was inactive. For the same compound, the outcome (in [7]; in test [8]; in [9]; in test [10]; in the test with BCL2L11 (gene 10018); in test [11]) was inactive. Also, the result (in test [12]; in the test with Caspase-3 (Homo sapiens); in [13]; in test [15]) was inactive. For the same compound, in test [14], the AC50 (commonly the midpoint of the concentration-response curve, whichever way the signal moves) was 50000 nM (active).

For the compound `CCCCC(CC)C(=O)OCCOCCOCCOC(=O)C(CC)CCCC` (configuration not stated), the compound was classed as inactive in test [1], in test [2], in test [3], in [4], in test [5] and in [6]. For the same compound, the call (in test [7]; in [8]; in test [9]; in test [10]; with BCL2L11 (gene 10018); in test [16]) was inactive. For the same compound, the outcome (in [11]; in [12]; with Caspase-3 (Homo sapiens); in [13]; in [14]; in test [15]) was inactive.

As for `CC(C)CCCCCCOC(=O)C1CCCCC1C(=O)OCCCCCCC(C)C` (configuration not stated), the compound was called inactive in test [1], in test [2], in test [3], in test [4], in test [5] and in test [6]. For the same compound, the call (in test [17]; in test [8]; in [10]; with BCL2L11 (gene 10018); in test [11]; in test [13]) was inactive. Moreover, the AC50 was 3.16 nM (active) in [7]; 3.16 nM (active) in [12]; 3.16 nM (active) with Caspase-3 (Homo sapiens); 50000 nM (active) in test [14]; 3.16 nM (active) in test [15].

On to `CCCCCCCCCCCCCCO`, for which the compound was called inactive in test [1], in [2], in test [3], in test [18], in test [4] and in test [5]. Moreover, the call (in [6]; in test [7]; in test [17]; in test [8]; in test [10]; with BCL2L11 (gene 10018)) was inactive. Also, the call (in [11]; in test [12]; with Caspase-3 (Homo sapiens); in [13]; in [15]) was inactive. Moreover, the AC50 in test [14] is 50000 nM (active).

Regarding `CCc1ccc(O)c(C(C)(C)C)c1`, the compound was called inactive in test [2], in test [3], in test [18], in test [4], in test [5] and in [6]. Also, the outcome (in [7]; in [17]; in test [8]; in test [10]; with BCL2L11 (gene 10018); in test [11]) was inactive. Besides, the call (in the test with Caspase-3 (Homo sapiens); in [13]; in [14]; in [15]) was inactive. The AC50 in [12] is 3.67 nM (active).
